Assay results: ChEMBL document CHEMBL4513146, “CO-ADD screening of Karazin Kharkiv National University (Ukraine) compounds”
Results with a measured potency or affinity are listed apart.

How the values were obtained:
[1] = tested on: Staphylococcus aureus; settings: Concentration 32 ug.mL-1;; ASSAY_TEST Inhibition of Bacterial Growth; detection method Absorption (OD600); MEDIA CAMHB; plate type 384well; NBS; CORNING #3640; time 18 hr
[2] = tested on: Escherichia coli; settings: Concentration 32 ug.mL-1;; ASSAY_TEST Inhibition of Bacterial Growth; detection method Absorption (OD600); MEDIA CAMHB; plate type 384well; NBS; CORNING #3640; time 18 hr

Row | Structure (SMILES) | Inhibition [1] [%] | Inhibition [2] [%]
1 | CCc1nnc2c(S(=O)(=O)N(Cc3cccc(C)c3)c3ccc(Cl)cc3)cccn12 | 8.39 | 0.27
2 | CC(=O)c1ccc(N2CCN(C(=O)CCc3nnc4c5cc(-c6ccccc6)nn5ccn34)CC2)cc1 | 11.68 | 2.66
3 | Cc1ccccc1NC(=O)Cn1nc2ccc(SC3CCCCC3)nn2c1=O | 2.21 | -7.39
4 | Cc1nnc2ccc(S(=O)(=O)N(Cc3ccccc3)c3cccc(F)c3)cn12 | 2.5 | -6.96
5 | CCOC(=O)c1ccccc1NC(=O)Cn1nc2ccc(C(=O)Nc3ccc(OC)cc3)cn2c1=O | 0.2 | -8.03
6 | COc1ccc(NC(=O)C(C)Sc2nnc3c(=O)n(-c4ccc(C)c(C)c4)ccn23)cc1 (centres undefined) | 7 | -4.16
7 | CCCCn1c(=O)c2sccc2n2c(CCC(=O)NCCC34CC5CC(CC(C5)C3)C4)nnc12 | 7.09 | 0.44
8 | Cc1ccc(-n2ccn3c(SC(C)C(=O)Nc4ccc5c(c4)OCCO5)nnc3c2=O)cc1C (centres undefined) | 12.06 | -2.85
9 | Cc1cc(C)c(NC(=O)Cn2nc3c(Sc4cccc(F)c4)nccn3c2=O)c(C)c1 | 9.93 | -1.39
10 | CC(C)Cn1c(=O)c2sccc2n2c(=O)n(CC(=O)N3CCC(Cc4ccccc4)CC3)nc12 | -13.33 | -14.95
11 | COc1cccc(Sc2nc3ccccc3n3c(=O)n(CC(=O)N4CCCc5ccccc54)nc23)c1 | -3.45 | -7.6
12 | O=c1c2nn(Cc3cccc([N+](=O)[O-])c3)c(=O)n2ccn1-c1ccccc1 | -0.55 | -2.06
